A3G deaminase – blocks human APOBEC3G single-stranded DNA deamination; inhibition, % at 20 µM; AID 493012; Q9HC16; 0.28% of 330,000 active; recombinant A3G, ssDNA deamination FAM/TAMRA fluorescence;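 active = inhibition of at least 40% at 20 µM, with no more than 30% in the related APOBEC3A deaminase screen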
Target sequence (Q9HC16 whole entry, looked up): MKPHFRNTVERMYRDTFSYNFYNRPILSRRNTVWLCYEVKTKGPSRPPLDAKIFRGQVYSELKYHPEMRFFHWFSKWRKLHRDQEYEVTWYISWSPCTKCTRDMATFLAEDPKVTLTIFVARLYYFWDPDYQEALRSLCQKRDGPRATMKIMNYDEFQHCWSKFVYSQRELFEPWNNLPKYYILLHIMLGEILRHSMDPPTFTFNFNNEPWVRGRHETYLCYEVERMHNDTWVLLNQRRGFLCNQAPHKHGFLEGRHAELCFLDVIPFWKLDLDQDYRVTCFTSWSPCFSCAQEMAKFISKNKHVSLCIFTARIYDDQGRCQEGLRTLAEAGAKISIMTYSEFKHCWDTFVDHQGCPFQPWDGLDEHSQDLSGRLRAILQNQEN
A3A deaminase – human APOBEC3A DNA deaminase inhibition. P31941. 0.41% of 330,000 active. inhibition, % at 20 µM. recombinant A3A, FAM/TAMRA ssDNA deamination fluorescence;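 active = at least 40% inhibition at 20 µM here, with at most 30% in a related deaminase screen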
MITF act – MITF TRPM1 promoter activation in melanoma cells | SK-MEL-5 TRPM1-promoter luciferase, 24 h; % of positive control, neutral wells = 0 | activation, % at 12.5 µM | AID 588334 | 0.75% of 300,000 active;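 active = mean activation of at least 80% with every replicate also reaching 80%; inconclusive = mean reaches 80% but some replicate falls short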
Wnt act – activators of Wnt/beta-catenin signaling; activation, % at 9.35 µM; 1.2% of 300,000 active; Wnt/beta-catenin reporter cell assay, activator, plate reader; in the data active = activation above about 30%, passing the limit was not always enough; inconclusive = no clear call, values can overlap the other calls
PHOSPHO1 inh – inhibitors of human PHOSPHO1 phosphatase. AID 1565. Q8TCT1. inhibition, % at 13.3 µM. recombinant PHOSPHO1, absorbance phosphatase assay. 1.1% of 290,000 active; in the data active = inhibition above about 60%
Target sequence (Q8TCT1 whole entry, looked up): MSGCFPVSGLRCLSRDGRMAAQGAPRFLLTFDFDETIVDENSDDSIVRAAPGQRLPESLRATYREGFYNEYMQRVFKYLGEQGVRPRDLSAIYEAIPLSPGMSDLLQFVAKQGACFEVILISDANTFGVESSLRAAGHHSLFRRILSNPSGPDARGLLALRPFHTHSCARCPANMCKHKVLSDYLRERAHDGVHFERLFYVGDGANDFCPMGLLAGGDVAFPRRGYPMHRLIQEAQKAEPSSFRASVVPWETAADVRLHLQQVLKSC
esBAF inh – inhibitors of esBAF chromatin remodeling in mouse ES cells. Bmi1-luciferase knock-in reporter, 24 h; 100% = twice the neutral-well signal. reporter increase, % at 12.5 µM. 2% of 350,000 active. AID 602393; in the data active = activation above about 40%; inconclusive = no clear call, values can overlap the other calls;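 note: a rise in the Bmi1 reporter signal indicates esBAF inhibition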
Large screens that a line does not name were inactive. In the library only some 3.6% were active in any assay of this set; here they are far more common.

Cc1ccc(/C=C2/SC(=O)NC2=S)o1	PHOSPHO1 inh 68 (no result: Wnt act)
CCOc1ccc(OCc2ccc(C(=O)O)o2)cc1	none (no result: Wnt act)
C[C@H]1CCCCO[C@@H](CN(C)S(=O)(=O)c2ccccc2)[C@@H](C)CN([C@@H](C)CO)C(=O)c2cc(NC(=O)C3CCCCC3)ccc2O1	none (no result: A3G deaminase, A3A deaminase, MITF act, Wnt act, PHOSPHO1 inh)
COc1cccc(CN2[C@@H]3CN(C(=O)c4ccncc4)c4ccccc4[C@@H]3[C@@H]2CO)c1	none (no result: A3G deaminase, A3A deaminase, MITF act, Wnt act, PHOSPHO1 inh)
COC(=O)C(Cc1ccc(OC(=O)c2ccccc2Cl)cc1)N1Cc2ccccc2C1=O (stereo not given)	esBAF inh 44.4 (no result: Wnt act)
O=c1c(O)c(-c2ccc3c(c2)OCO3)oc2ccccc12	esBAF inh 55 (no result: Wnt act)
CC(=O)N1[C@H](CO)[C@@H]2c3ccccc3N(S(=O)(=O)c3ccc(F)cc3)C[C@@H]21	none (no result: A3G deaminase, A3A deaminase, MITF act, Wnt act, PHOSPHO1 inh)
COc1ccc(-c2nc3ccc([N+](=O)[O-])cc3[nH]2)cc1	Wnt act 50.0 (no result: A3G deaminase, A3A deaminase, esBAF inh)
COc1ccc(-c2nnc(NC(=O)c3c(OC)cccc3OC)s2)cc1	none (no result: MITF act)
CCN(CC)c1ccc(NC(=O)c2c(OC)cccc2OC)c(C)c1	none (no result: MITF act)
COc1ccc(S(=O)(=O)N(C)C[C@H]2Oc3ccc(NS(C)(=O)=O)cc3CC(=O)N([C@H](C)CO)C[C@@H]2C)cc1	none (no result: A3G deaminase, A3A deaminase, MITF act, Wnt act, PHOSPHO1 inh)
COc1ccc(/C(C)=N/Nc2cccc(C(=O)O)c2)cc1OC	esBAF inh 52.6
O=C(c1ccco1)N1CCN(Cc2c(Cl)cccc2Cl)CC1	esBAF inh 59
CCCNC(=O)Nc1ccc2c(c1)C(=O)N(C)C[C@@H](OC)[C@H](C)CN[C@@H](C)CO2	none (no result: A3G deaminase, A3A deaminase, MITF act, Wnt act, PHOSPHO1 inh)
CCOC(=O)N1CCN(C(=O)CSc2ccc(-c3ccc(OC)cc3)nn2)CC1	PHOSPHO1 inh 68.5 (no result: esBAF inh)
COc1ccc(OCc2cc(C(=O)N3CCSCC3)no2)c(Cl)c1	MITF act inconclusive (no result: esBAF inh)
O=C(Nc1ccccc1F)N[C@H]1CC[C@H](CCNS(=O)(=O)c2ccccc2)O[C@H]1CO	none (no result: A3G deaminase, A3A deaminase, MITF act, Wnt act, PHOSPHO1 inh)
Cc1ccccc1Nc1nnc(SCC(=O)NCc2ccco2)s1	PHOSPHO1 inh 87
Cc1ccccc1S(=O)(=O)NCC[C@@H]1CC[C@H](NC(=O)Nc2cccc(F)c2)[C@H](CO)O1	none (no result: A3G deaminase, A3A deaminase, MITF act, Wnt act, PHOSPHO1 inh)
CN(C)c1ccc(C(=S)N2CCCCCC2)cc1	none (no result: MITF act, Wnt act)
COc1cccc(/C=C2\Oc3ccc(O)cc3C2=O)c1O	Wnt act 38.0 (no result: PHOSPHO1 inh)
Cc1ccc(C(=O)OC(C)C(=O)Nc2ccc3c(c2)OCO3)c(O)c1 (stereo not given)	esBAF inh 50.0 (no result: PHOSPHO1 inh)
Cc1cc(C)cc(NC(=O)CCc2c(C)nn(-c3ccc(N4CCCCC4)nn3)c2C)c1	MITF act inconclusive, esBAF inh 67.6
CC(NC(=O)c1noc2c1CCCCC2)c1ccccc1 (stereo not given)	esBAF inh 44.8
CC(=O)N1CCCN(C(=O)c2cc(COc3c(F)cccc3F)on2)CC1	none (no result: esBAF inh)
COc1ccc(/C=C/C(=O)c2ccccc2)cc1Cn1nnc2ccccc21	Wnt act 43 (no result: esBAF inh)
COc1ccccc1S(=O)(=O)N[C@H]1CC[C@@H](CCn2cc(C3CC3)nn2)O[C@H]1CO	none (no result: A3G deaminase, A3A deaminase, MITF act, Wnt act, PHOSPHO1 inh)
Fc1cccc2sc(Nc3nc4cc5c(cc4s3)OCO5)nc12	esBAF inh 96
CCCSc1nnc(-c2c[nH]c3ccccc23)n1CC	none
Cc1ccc(/C=N/Nc2nc3ccccc3[nH]2)s1	Wnt act 156 (no result: esBAF inh)
O=C(CCc1c[nH]c2ccccc12)NCc1ccc2c(c1)OCO2	PHOSPHO1 inh 61
Cc1cccc(-n2ncc3c(NCCCn4ccnc4)ncnc32)c1	esBAF inh 49.0 (no result: MITF act)
O=C(COc1ccc(Cl)cc1Cl)NC(=S)Nc1ccccc1C(=O)O	none (no result: MITF act, Wnt act, esBAF inh)
O=C(Nc1ccc(Cl)cn1)c1ccc2ccccc2n1	none (no result: Wnt act)
C/C(=N/OC(=O)C1CC1)c1cc(-c2ccc(Cl)cc2)no1	MITF act 89 (no result: esBAF inh)
C[C@H]1CCCCO[C@H](CN(C)C(=O)Nc2ccc3c(c2)OCO3)[C@@H](C)CN([C@@H](C)CO)C(=O)c2cc(NS(=O)(=O)c3cn(C)cn3)ccc2O1	none (no result: A3G deaminase, A3A deaminase, MITF act, Wnt act, PHOSPHO1 inh)
Brc1cccc(-c2nnc3sc(CNCc4ccco4)cn23)c1	PHOSPHO1 inh 82.8
COc1ccc(S(=O)(=O)Nc2ccc3c(c2)CC(=O)N([C@H](C)CO)C[C@@H](C)[C@@H](CN(C)C(=O)Nc2c(C)noc2C)O3)cc1	none (no result: A3G deaminase, A3A deaminase, MITF act, Wnt act, PHOSPHO1 inh)
CCOC(=O)C1=C(O)/C(=C\c2ccc(CNC(=O)C(=O)Nc3ccccc3)o2)N=C1C	PHOSPHO1 inh 83 (no result: Wnt act)
Cc1cc(C)cc(C(N)=Nc2cccc(C#N)c2)c1	none
Cc1cccc(C)c1NC(=O)c1ccc(N2CCCC2=O)cc1	none (no result: PHOSPHO1 inh)
Cc1ccc(N/C=C2/Sc3ccccc3NC2=O)cc1	Wnt act 37 (no result: esBAF inh)
O=C(c1ccccn1)N1C[C@H]2[C@@H](c3ccccc31)[C@H](CO)N2C(=O)c1ccccn1	none (no result: A3G deaminase, A3A deaminase, MITF act, Wnt act, PHOSPHO1 inh)
CCCCCC1(C)NC(=S)N(c2ccccc2)N1 (stereo not given)	none (no result: esBAF inh)
C#CCSc1nnc(CSc2nc3ccccc3s2)n1-c1ccccc1	PHOSPHO1 inh 75.7 (no result: MITF act, Wnt act)
CSc1ccccc1NC(=O)COc1ccc(Cl)cc1Cl	esBAF inh 47.4 (no result: Wnt act)
O=C(/C=C/c1ccccc1)Nc1cccc(C(=O)NCCCc2ccccc2)c1	esBAF inh 43 (no result: A3G deaminase, A3A deaminase, PHOSPHO1 inh)
COc1ccc(NC(=O)N(C)C[C@@H]2OCCCC[C@H](C)Oc3ccc(N(C)C)cc3C(=O)N([C@@H](C)CO)C[C@@H]2C)cc1	none (no result: A3G deaminase, A3A deaminase, MITF act, Wnt act, PHOSPHO1 inh)
O=C(c1cc(-c2ccc(Cl)c(Cl)c2)on1)N1CCCCCC1	MITF act 131, esBAF inh 59
c1ccc(C2Nc3ccccc3-c3nc4ccccc4n32)cc1 (stereo not given)	Wnt act 37, esBAF inh 45 (no result: MITF act)
C[C@@H]1CN([C@@H](C)CO)C(=O)c2cc(NS(C)(=O)=O)ccc2O[C@H]1CN(C)C(=O)NC1CCCCC1	none (no result: A3G deaminase, A3A deaminase, MITF act, Wnt act, PHOSPHO1 inh)
O=C(COC(=O)Cc1ccccc1F)Nc1ccc(SC(F)F)cc1	none (no result: esBAF inh)
c1ccc(C2Nc3ccccc3-c3nc4ccccc4n32)nc1 (stereo not given)	Wnt act 37 (no result: esBAF inh)
CCc1ccc(NC(=O)Cn2cnc3c(=O)n(C)c(=O)n(C)c32)cc1	none (no result: esBAF inh)
Cc1nn(-c2ccccc2)c(C)c1C(=O)NCCc1ccccc1	MITF act 88.4
Cc1ccccc1NC(=O)c1cc2ccccc2o1	esBAF inh 47
Cc1cc(C(=O)Nc2cccc3c2O[C@H](CN(C)S(=O)(=O)c2ccc(F)cc2)[C@@H](C)CN([C@H](C)CO)C3=O)n(C)n1	none (no result: A3G deaminase, A3A deaminase, MITF act, Wnt act, PHOSPHO1 inh)
O=C(NC1CCCC1)c1noc2c1CCCCC2	Wnt act 43.5 (no result: MITF act, esBAF inh)
Cc1ccc(S(=O)(=O)N[C@@H]2CC[C@@H](CCNC(=O)C3CCOCC3)O[C@H]2CO)cc1	none (no result: A3G deaminase, A3A deaminase, MITF act, Wnt act, PHOSPHO1 inh)
c1coc(C2Nc3ccccc3-c3nc4ccccc4n32)c1 (stereo not given)	esBAF inh 46
